Data on ten compounds can be found in PubChem BioAssay (Tox21).

A short description of assay [1]: Caspase-3/7 induction in HepG2 cells by small molecules, qHTS assay (AID 1346978). Also: nearly all actives have a fitted effect of over 15% in size. A digest of the protocol:
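Wild-type HepG2 cells, 2,000/well, settled 5 hr at 37 C and 5% CO2, then compound-treated for 17 hr; caspase-3/7 activity read by luminescent Caspase-Glo 3/7 after 30 min at room temperature.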
A general note: In qHTS, concentration-response curves come from the screen itself.

A short description of assay [2]: Caspase-3/7 induction in CHO-K1 cells by small molecules, qHTS cell viability counter screen (AID 1346979). Also: nearly all actives have a fitted effect of over 35% in size. Also: potency is read from the fitted curve at half-maximal effect. A digest of the protocol: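 CHO-K1 wt, 1,500 cells/well; 5hr pre-incubation 37C/5% CO2; compound pin transfer (DMSO); 16hr exposure; CellTiter-Fluor added, 1hr, fluorescence read.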
Assay [3] can be described thus: Caspase-3/7 induction in CHO-K1 cells by small molecules, qHTS assay (AID 1346980). Also: nearly all actives have a fitted effect of over 15% in size. A digest of the protocol: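 Wild-type CHO-K1 cells exposed to compounds for 17hr at 37 C, 5% CO2. Caspase-3/7 activity then measured by Caspase-Glo 3/7 luminescence after 30min at room temperature.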
Assay [4] in a line: Caspase-3/7 induction in HepG2 cells by small molecules, qHTS cell viability counter screen (AID 1346981). Also: nearly all actives have a fitted effect of over 30% in size. Also: potency is read from the fitted curve at half-maximal effect. The procedure, abridged:
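Steps: seed 2,000 HepG2 cells per well; incubate 5 hr at 37 C; pin-add compounds in DMSO; incubate 16 hr; add CellTiter-Fluor; after 1 hr at 37 C and 5% CO2, read fluorescence.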

Assay [5] addresses Nuclear receptor subfamily 1 group I member 2 (Homo sapiens) (UniProt O75469). The assay can be described thus: Human pregnane X receptor (PXR) small molecule agonists, qHTS assay (AID 1346982). Also: nearly all actives have a fitted effect of over 35% in size. Also: potency is read from the fitted curve at half-maximal effect. The procedure, abridged: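 Agonist mode qHTS: PXR-Luc HepG2 cells plated 5 hr before DMSO-dissolved compounds were pinned in, cultured 24 hr at 37 C, 5% CO2; ONE-Glo luminescence readout.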

Assay [6] has as its target Acetylcholinesterase (Homo sapiens) (UniProt P22303). In words: Acetylcholinesterase (AChE) small molecule antagonists: enzyme-based qHTS assay (AID 1347397; calls by dose curve; also: nearly all actives have a fitted effect of over 55% in size). To be noted: Potency: AChE enzyme activity inhibition. The procedure, abridged: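 Recombinant human AChE (50 mU/mL) preincubated with compound 30 min at room temperature; acetylthiocholine plus DTNB then added, and thiocholine formation read colorimetrically after 10 min at room temperature. DMSO served as vehicle control.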

Assay [7] has the same target. In words: Acetylcholinesterase (AChE) small molecule antagonists: enzyme-based qHTS assay with human liver microsomes (AID 1347399; calls by dose curve; also: nearly all actives have a fitted effect of over 60% in size). To be noted: Potency: qHTS inhibition. A digest of the protocol:
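Recombinant human AChE (50 mU/mL in the enzyme mix) and human liver microsomes (0.25 mg/mL final) were preincubated with compound and NADPH (0.25 mg/mL final) for 30 min at 37 C. Acetylthiocholine/DTNB was then added; thiocholine was read colorimetrically after 10 min at room temperature.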

For assay [8], the target named is Cytochrome P450 2C19 (Homo sapiens) (UniProt P33261). The assay can be described thus: Cytochrome P450 Family 2 Subfamily C Member 19 (CYP2C19) small molecule antagonists: luciferase reporter qHTS assay (AID 1671197). Also: nearly all actives have a fitted effect of over 65% in size. Also: potency is read from the fitted curve at half-maximal effect. A digest of the protocol: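 Compounds were tested on CYP2C19 activity via proluciferin conversion to luciferin. The 37C, 1 h reaction followed NADPH addition; detection reagent stopped it.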
(In general: In a reporter assay the amount or activity of a reporter protein is the signal.)

The target of assay [9] is Cytochrome P450 1A2 (Homo sapiens) (UniProt P05177). In words: Cytochrome P450 Family 1 Subfamily A Member 2 (CYP1A2) small molecule antagonists: luciferase reporter qHTS assay (AID 1671199). Also: nearly all actives have a fitted effect of over 50% in size. Also: potency is read from the fitted curve at half-maximal effect. A digest of the protocol:
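Inhibition of CYP1A2 conversion of proluciferin to luciferin, detected by luminescence. Reaction run 1 h at room temperature with NADPH regeneration after brief compound preincubation.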

Assay [10] deals with Cytochrome P450 3A4 (Homo sapiens) (UniProt P08684). In words: Cytochrome P450 Family 3 Subfamily A Member 4 (CYP3A4) small molecule antagonists: luciferase reporter qHTS assay (AID 1671201). Also: nearly all actives have a fitted effect of over 50% in size. Also: potency is read from the fitted curve at half-maximal effect. A digest of the protocol:
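Luminescent readout (RLU) proportional to CYP3A4 activity, from luciferin generated off a proluciferin substrate. Enzyme–substrate mix plus compound 10 min at room temp, NADPH regeneration 1 h, detection reagent 20 min.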

The target in assay [11] is Cytochrome P450 2D6 (Homo sapiens) (UniProt P10635). In words: Cytochrome P450 Family 2 Subfamily D Member 6 (CYP2D6) small molecule antagonists: luciferase reporter qHTS assay (AID 1671196). Also: nearly all actives have a fitted effect of over 50% in size. Also: potency is read from the fitted curve at half-maximal effect. A digest of the protocol:
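P450-Glo format: CYP2D6 converts a proluciferin substrate to luciferin in an NADPH-driven reaction lasting 1 h at room temperature. Light output, proportional to CYP2D6 activity, reflects interference by test chemicals.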

For assay [12], the target named is Cytochrome P450 2C9 (Homo sapiens) (UniProt P11712). The assay can be described thus: Cytochrome P450 Family 2 Subfamily C Member 9 (CYP2C9) small molecule antagonists: luciferase reporter qHTS assay (AID 1671198). Also: nearly all actives have a fitted effect of over 50% in size. Also: potency is read from the fitted curve at half-maximal effect. The procedure, abridged: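 P450-Glo proluciferin substrate with CYP2C9 enzyme; 10 min RT preincubation, then NADPH regeneration 1 h at 37C; luciferin detection reagent 20 min RT, luminescence in relative luminescence units.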

Assay [13] concerns the target Voltage-gated inwardly rectifying potassium channel KCNH2 (Homo sapiens) (UniProt Q12809). The assay can be described thus: Human Ether-a-go-go-Related Gene (hERG) channel small molecule antagonists: fluorescence cell-based qHTS assay (AID 1671200). Also: nearly all actives have a fitted effect of over 50% in size. Also: potency is read from the fitted curve at half-maximal effect. The procedure, abridged: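 Read-out: thallium influx as a surrogate for potassium, tracked as fluorescence (480 nm ex/540 nm em) every second for 2 min after Stimulus Buffer addition in dye-loaded hERG-U2OS cells.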
Background: hERG is a cardiac potassium channel; its block is linked to QT prolongation.

Assay [14] has as its target Acetylcholinesterase (Homo sapiens) (UniProt P22303). In words: Acetylcholinesterase (AChE) small molecule antagonists: colormetric cell-based qHTS assay (AID 1347395; calls by dose curve; also: nearly all actives have a fitted effect of over 30% in size; also: potency is read from the fitted curve at half-maximal effect). The procedure, abridged: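 SH-SY5Y cells; cpd 30 min 37 C; + DTNB/acetylthiocholine, 90 min 37 C; colorimetric thiocholine read; qHTS.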
Assay [15] has the same target. In words: Acetylcholinesterase (AChE) small molecule antagonists: fluorescence cell-based qHTS assay (AID 1347398; calls by dose curve; also: nearly all actives have a fitted effect of over 50% in size). To be noted: Potency: AChE activity. The procedure, abridged: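 SH-SY5Y cells (2000/well), attached overnight, incubated with compound 30 min at 37 C. Acetylthiocholine plus Thiolite Green then added for 40 min at room temperature. Thiocholine fluorescence (Ex/Em 490/520 nm) reports cellular AChE activity.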

The target in assay [16] is Nuclear receptor subfamily 1 group I member 2 (Rattus norvegicus) (UniProt Q9R1A7). The assay can be described thus: Rat pregnane X receptor (rPXR) activation by small molecules, qHTS assay (AID 1346983). Also: nearly all actives have a fitted effect of over 20% in size. To be noted: rPXR luciferase reporter cells, One-Glo luminescence, 24 h; max activation: stronger effect = higher value. A digest of the protocol: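 Cell-based rPXR activation assay: rPXR cells, 2,000 per well, rested 5hr at 37 C, then exposed to compounds in DMSO for 24 hr at 37 C. Luciferase activity read by One-Glo luminescence after 30 min at room temperature.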

Values joined by “and” are separate entries in the source; they are usually repeats but may differ in a detail not shown here. Identical values can stand only once. Inconclusive results are not listed. Where a structure was tested more than once in an assay, its records may differ in their call. Active and inactive are the calls of the source. Unless noted, calls follow the shape of the dose curve; as a rule, active = well fitted curve in the direction sought with a large enough effect in the repeat runs; inconclusive = weak or mixed curves; inactive = no such curve, though single readings can be large; an effect the other way counts as inactive or inconclusive.
% is scaled to controls: 0 for no effect and ±100 for the full control effect.

Cytochrome P450 2C9 (Homo sapiens), sequence (P11712 whole entry, looked up): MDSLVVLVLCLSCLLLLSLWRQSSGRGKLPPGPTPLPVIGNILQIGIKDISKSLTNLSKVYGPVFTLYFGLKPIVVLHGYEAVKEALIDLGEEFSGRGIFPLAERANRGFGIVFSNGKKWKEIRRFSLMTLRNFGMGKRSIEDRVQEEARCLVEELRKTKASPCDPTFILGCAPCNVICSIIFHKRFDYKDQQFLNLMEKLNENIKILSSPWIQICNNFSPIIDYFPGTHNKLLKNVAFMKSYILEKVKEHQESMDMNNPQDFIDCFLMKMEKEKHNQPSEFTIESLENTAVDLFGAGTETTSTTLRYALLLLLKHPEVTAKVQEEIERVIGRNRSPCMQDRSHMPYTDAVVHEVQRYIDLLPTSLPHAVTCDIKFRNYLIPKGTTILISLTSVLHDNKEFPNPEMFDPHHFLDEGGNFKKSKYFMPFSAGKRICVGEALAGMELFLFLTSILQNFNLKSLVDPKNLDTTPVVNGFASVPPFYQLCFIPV
Nuclear receptor subfamily 1 group I member 2 (Homo sapiens), sequence (O75469 whole entry, looked up): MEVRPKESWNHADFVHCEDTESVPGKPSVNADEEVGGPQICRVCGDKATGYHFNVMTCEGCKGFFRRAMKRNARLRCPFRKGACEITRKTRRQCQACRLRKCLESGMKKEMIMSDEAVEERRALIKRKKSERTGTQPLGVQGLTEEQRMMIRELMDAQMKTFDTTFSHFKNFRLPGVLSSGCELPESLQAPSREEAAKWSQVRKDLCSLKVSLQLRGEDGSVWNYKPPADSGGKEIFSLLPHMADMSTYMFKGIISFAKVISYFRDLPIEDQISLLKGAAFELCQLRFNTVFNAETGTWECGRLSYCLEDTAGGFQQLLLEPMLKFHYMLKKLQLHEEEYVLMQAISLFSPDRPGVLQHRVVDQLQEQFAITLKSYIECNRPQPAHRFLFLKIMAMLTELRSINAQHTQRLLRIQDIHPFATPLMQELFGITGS
Cytochrome P450 3A4 (Homo sapiens), sequence (P08684 whole entry, looked up): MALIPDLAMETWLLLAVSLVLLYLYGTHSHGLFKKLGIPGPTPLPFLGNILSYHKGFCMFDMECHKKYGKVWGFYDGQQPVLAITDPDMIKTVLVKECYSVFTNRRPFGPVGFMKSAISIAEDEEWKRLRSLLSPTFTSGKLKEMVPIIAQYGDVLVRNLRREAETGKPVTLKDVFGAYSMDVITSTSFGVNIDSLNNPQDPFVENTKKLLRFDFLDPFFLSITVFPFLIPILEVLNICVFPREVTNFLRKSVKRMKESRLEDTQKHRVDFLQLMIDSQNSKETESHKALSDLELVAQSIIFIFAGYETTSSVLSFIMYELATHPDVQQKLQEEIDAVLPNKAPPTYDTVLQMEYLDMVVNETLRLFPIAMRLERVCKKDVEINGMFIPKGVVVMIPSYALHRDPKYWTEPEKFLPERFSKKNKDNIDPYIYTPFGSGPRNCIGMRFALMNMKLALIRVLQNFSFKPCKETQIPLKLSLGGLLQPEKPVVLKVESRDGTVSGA
Cytochrome P450 1A2 (Homo sapiens), sequence (P05177 whole entry, looked up): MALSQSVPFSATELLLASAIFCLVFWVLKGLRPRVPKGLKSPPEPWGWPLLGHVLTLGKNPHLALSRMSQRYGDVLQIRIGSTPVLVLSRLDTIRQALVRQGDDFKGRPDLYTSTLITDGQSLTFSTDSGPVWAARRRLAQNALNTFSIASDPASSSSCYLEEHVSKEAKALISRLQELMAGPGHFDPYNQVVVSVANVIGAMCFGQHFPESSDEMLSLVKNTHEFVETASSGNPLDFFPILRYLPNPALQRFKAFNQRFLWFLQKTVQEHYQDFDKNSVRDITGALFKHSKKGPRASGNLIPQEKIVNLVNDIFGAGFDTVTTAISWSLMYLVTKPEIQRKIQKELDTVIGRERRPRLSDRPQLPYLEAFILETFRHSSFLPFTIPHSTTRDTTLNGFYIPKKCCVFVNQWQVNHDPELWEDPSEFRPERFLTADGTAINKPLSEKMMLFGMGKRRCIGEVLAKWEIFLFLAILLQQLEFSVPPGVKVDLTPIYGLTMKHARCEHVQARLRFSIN
Cytochrome P450 2C19 (Homo sapiens), sequence (P33261 whole entry, looked up): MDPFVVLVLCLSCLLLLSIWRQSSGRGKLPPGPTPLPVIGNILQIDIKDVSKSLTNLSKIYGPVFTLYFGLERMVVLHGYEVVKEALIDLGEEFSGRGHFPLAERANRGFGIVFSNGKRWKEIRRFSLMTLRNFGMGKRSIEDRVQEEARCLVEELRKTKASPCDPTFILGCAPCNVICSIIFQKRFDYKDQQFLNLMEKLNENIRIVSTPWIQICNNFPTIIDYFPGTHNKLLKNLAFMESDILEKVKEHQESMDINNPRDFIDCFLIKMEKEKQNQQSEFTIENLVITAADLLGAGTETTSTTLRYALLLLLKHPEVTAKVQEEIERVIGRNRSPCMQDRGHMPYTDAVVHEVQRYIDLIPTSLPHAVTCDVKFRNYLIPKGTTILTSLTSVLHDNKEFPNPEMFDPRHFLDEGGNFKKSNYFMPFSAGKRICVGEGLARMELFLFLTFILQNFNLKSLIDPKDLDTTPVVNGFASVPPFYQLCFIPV
Acetylcholinesterase (Homo sapiens), sequence (P22303 whole entry, looked up): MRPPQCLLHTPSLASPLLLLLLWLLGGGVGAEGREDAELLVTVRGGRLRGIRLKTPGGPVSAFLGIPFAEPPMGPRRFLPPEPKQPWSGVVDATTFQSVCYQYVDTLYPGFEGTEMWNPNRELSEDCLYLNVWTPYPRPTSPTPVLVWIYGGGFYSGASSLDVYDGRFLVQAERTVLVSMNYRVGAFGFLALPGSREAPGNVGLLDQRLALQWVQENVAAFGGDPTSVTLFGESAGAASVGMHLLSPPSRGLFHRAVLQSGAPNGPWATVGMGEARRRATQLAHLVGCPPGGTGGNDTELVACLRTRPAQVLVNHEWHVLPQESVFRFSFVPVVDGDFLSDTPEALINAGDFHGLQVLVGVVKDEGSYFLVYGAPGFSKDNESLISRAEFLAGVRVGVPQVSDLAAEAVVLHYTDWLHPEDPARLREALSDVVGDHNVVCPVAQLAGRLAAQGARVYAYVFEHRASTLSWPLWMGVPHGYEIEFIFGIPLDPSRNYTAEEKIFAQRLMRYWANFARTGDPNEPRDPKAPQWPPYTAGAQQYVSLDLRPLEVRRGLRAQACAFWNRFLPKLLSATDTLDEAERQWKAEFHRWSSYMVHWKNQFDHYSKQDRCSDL
Cytochrome P450 2D6 (Homo sapiens), sequence (P10635 whole entry, looked up): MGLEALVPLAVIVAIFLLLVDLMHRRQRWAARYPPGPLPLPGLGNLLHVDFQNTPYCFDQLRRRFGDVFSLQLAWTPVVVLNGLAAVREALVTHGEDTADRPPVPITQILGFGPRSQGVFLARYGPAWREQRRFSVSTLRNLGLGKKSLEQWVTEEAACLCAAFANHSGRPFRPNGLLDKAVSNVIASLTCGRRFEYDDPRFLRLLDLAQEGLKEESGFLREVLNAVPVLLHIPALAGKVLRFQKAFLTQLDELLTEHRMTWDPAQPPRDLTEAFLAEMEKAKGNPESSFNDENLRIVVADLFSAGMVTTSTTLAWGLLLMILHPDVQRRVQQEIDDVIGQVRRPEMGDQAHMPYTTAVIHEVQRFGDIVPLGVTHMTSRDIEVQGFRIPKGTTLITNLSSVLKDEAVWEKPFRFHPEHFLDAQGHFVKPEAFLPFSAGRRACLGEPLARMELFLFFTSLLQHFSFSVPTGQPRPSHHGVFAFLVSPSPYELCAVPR
Voltage-gated inwardly rectifying potassium channel KCNH2 (Homo sapiens), sequence (Q12809 whole entry, looked up): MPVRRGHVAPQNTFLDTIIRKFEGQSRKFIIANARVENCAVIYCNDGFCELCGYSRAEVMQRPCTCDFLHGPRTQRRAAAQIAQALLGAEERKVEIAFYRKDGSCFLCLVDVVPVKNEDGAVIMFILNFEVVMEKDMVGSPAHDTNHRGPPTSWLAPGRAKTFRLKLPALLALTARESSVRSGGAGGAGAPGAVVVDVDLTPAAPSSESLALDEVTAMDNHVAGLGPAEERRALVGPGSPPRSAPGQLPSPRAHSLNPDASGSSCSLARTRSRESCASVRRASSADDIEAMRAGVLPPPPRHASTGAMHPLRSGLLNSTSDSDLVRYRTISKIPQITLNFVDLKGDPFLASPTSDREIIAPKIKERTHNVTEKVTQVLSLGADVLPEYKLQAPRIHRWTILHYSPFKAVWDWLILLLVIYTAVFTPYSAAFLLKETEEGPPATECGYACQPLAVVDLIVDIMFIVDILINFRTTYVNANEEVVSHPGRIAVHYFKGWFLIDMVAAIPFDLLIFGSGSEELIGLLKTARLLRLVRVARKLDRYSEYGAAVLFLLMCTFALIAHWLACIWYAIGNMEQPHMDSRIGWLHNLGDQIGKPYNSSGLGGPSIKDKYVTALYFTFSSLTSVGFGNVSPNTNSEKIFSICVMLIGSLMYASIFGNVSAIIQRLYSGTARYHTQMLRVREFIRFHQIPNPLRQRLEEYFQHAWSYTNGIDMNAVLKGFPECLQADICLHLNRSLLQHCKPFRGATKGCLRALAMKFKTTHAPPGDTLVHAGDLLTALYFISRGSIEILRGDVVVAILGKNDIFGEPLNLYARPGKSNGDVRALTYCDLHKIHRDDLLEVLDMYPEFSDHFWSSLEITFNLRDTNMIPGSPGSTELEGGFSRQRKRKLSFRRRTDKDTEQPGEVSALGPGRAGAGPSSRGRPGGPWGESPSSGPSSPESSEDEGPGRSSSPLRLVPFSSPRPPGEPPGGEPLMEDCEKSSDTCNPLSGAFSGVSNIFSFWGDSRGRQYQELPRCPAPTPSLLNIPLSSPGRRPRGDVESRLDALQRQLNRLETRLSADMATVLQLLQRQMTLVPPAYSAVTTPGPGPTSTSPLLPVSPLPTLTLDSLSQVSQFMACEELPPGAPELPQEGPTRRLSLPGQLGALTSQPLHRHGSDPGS

As to `COc1c(C(C)(C)C)cc([N+](=O)[O-])c(C)c1[N+](=O)[O-]`, the Potency entry in assay [1], in assay [2], in assay [3], in assay [4], in assay [6] and in assay [7] was “inactive” each time. Moreover, in assay [10], the Potency result was “inactive”. Also, the figures for the Potency in assay [5], in assay [8] and in [9] were 9.61 µM (active), 28.1 µM (active) and 1.77 µM (active), respectively.
As for `CCOP(=O)(OCC)Oc1ccc([N+](=O)[O-])cc1`, the Potency result in assay [1], in assay [2], in assay [3], in assay [4], in assay [13] and in assay [10] was “inactive” in each case. Also, the Potency in [11] was 1.61 µM (active) and 1.59 µM (active); in [8] it was 1.61 µM (active) and 1.78 µM (active); in assay [12] it was 64 µM (active); in [9], 32.1 µM (active) and 31.7 µM (active).
Regarding `CCn1cc[n+](C)c1`, the Potency result in [1], in assay [2], in [3], in [4] and in assay [10] was “inactive” each time. In addition, the Potency result in assay [5] was “inactive and 48.6 µM (active)”; in assay [11], “inactive and 507 nM (active) and 34.7 µM (active)”; in assay [8] it was “inactive and 40.3 µM (active) and 79.5 µM (active)”; in [12], “inactive and 32 µM (active)”; in assay [9] it was 35.5 µM (active) and inactive and 39 µM (active); in [13] it was “inactive and 24.8 µM (active)”.
On to `CO/N=C(/C(=O)OC)c1ccccc1COc1ccccc1C`, for which the Potency result in assay [1], in assay [3], in assay [14], in assay [6], in [15] and in [7] was “inactive” throughout. Further, the Potency result in assay [11], in assay [13] and in [10] was “inactive” in each case. Also, the Potency is 2.73 µM (active) in [2]; 8.63 µM (active) in assay [5]; 0.633 µM (active) in assay [8]; 28.3 µM (active) in [12]; 20 µM (active) in assay [9].
Turning to `CC(C)N(C(=O)COc1nnc(C(F)(F)F)s1)c1ccc(F)cc1`, the Potency entry in [1], in assay [2], in assay [3], in assay [4], in assay [7] and in assay [11] was “inactive” throughout. The Potency result in assay [13] and in [10] was “inactive” each time. Moreover, the Potency in assay [14] was 39.9 µM (active); in [8], 1 µM (active); in assay [12], 35.6 µM (active); in [9], 39.9 µM (active).
Regarding `BrCC(Br)C1CCC(Br)C(Br)C1` (stereo unspecified), the Potency entry in assay [1], in assay [2], in assay [3], in [4], in [6] and in assay [15] was “inactive” each time. In addition, the Potency entry in [7] and in [10] was “inactive” throughout. The values for the Potency in assay [5], in assay [8] and in [12] were 48.3 µM (active), 11.2 µM (active) and 31.6 µM (active), respectively.
As to `CCOP(=S)(OCC)Oc1cc(Cl)c(Br)cc1Cl`, the Potency entry in assay [1], in [2], in assay [3], in assay [4], in assay [11] and in assay [13] was “inactive” throughout. Also, the Potency in [5] is 61.1 µM (active); in assay [8] it was 0.71 µM (active); in [12], 2 µM (active); in [9], 3.56 µM (active); in [10] it was 2.24 µM (active).
As to `O=C(Nc1ccccc1)Nc1ccnc(Cl)c1`, the Potency entry in assay [1], in assay [3], in assay [14], in assay [6], in assay [15] and in assay [7] was “inactive” in each case. Besides, in [13], the Potency result is “inactive”. The Potency in assay [2] is 48.6 µM (active); in assay [5] it was 30.6 µM (active); in assay [11], 39.9 µM (active); in assay [8] it was 35.6 µM (active); in assay [12], 10 µM (active); in assay [9] it was 20 µM (active).
Take `C=CCN1CC[C@]23c4c5ccc(O)c4O[C@H]2C(=O)CC[C@@]3(O)[C@H]1C5`: the Potency entry in assay [1], in assay [2], in [3], in assay [4] and in [13] was “inactive” throughout. The max activation in assay [16] is -2.21% (inactive) and -3.34% (inactive).
On to `O=C(N[C@H](c1ccccc1)[C@@H]1CN2CCC1CC2)c1c(Cl)ccc(C(F)(F)F)c1Cl`, for which the Potency entry in assay [1], in assay [3], in assay [5] and in assay [9] was “inactive” in each case. Moreover, the Potency was 78.1 µM (active) in assay [2], 55.3 µM (active) in assay [4], 2.56 µM (active) in assay [11] and 39.5 µM (active) in assay [13].
